{"source": "PubChem BioAssay (Tox21)", "note": "The source made the active and inactive calls. Entries that show only a call come without a potency. The call rests on the fitted dose curve; in most records, active means well fitted cell-killing curve with a large enough effect in the repeat runs; inconclusive means weak or mixed curves, or effect the other way; inactive means flat fitted curve, though single readings scatter. Potency means the concentration at half of the fitted maximal effect.", "data": [{"assay": "qHTS assay to identify small molecule HDAC inhibitors - cell viability counter screen (AID 1259365); further: nearly all actives have a fitted effect of over 50% in size", "conditions": "HCT-116 viability, CellTiter-Glo ATP luminescence, 2 h; series mostly up to 92.4 µM", "description": "U.S. Tox21 Program National Center for Advancing Translational Sciences [NCATS] NIH Chemical Genomics Center [NCGC] U.S. Environmental Protection Agency [EPA] National Institutes of Environmental Health Sciences [NIEHS] National Toxicology Program [NTP] U.S. Food and Drug Administration [FDA] Tox21 Assay Overview: Histone deacetylases (HDACs) are a group of epigenetic enzymes that regulate gene expression by histone deacetylation. HDACs are capable of introducing epigenetic modifications and such aberrations contribute to the onset and progression of several human diseases, thus making HDACs a popular therapeutic target. For identifying endogenous class I/II HDAC inhibitors a homogenous, luminogenic HDAC I/II cell based assay was used to measure the relative activity of class I and II HDACs from cells. Wild type HCT-116 cells were used to screen Tox21 compound libraries for identifying class I/II HDAC inhibitors.\nTox21 Assay Protocol Summary: HCT-116 cells were dispensed at 1,500 per well in 5uL of culture medium into white solid bottom 1536-well plates (Greiner Bio-One, Monroe, NC) using a Multidrop Combi (Thermo Scientific, Waltham, MA) dispenser. The assay plates were incubated at 37 C and 5% CO2 for an overnight, and then 23nL of compounds dissolved in DMSO and positive control were transferred using a Pintool station (Wako, San Diego, CA). The assay plates were incubated at 37C and 5% CO2 for 2hr. After compound treatment, 4uL of CellTiter-Glo reagent (Promega Corporation, Madison, WI) was added to each well of the assay plates using Flying Reagent Dispenser (FRD, Aurora Discovery, San Diego, CA) and incubated the assay plates at room temperature for 30min. The luminescence signal was quantified using a ViewLux plate reader (Perkin Elmer, Shelton, CT).", "values": [{"smiles": "CCCCCCOC(=O)CCCCC", "Potency": "inactive"}, {"smiles": "CC(=O)OCC(C)C", "Potency": "inactive"}, {"smiles": "O=C(O)CN1C(=O)c2cccc3cccc(c23)C1=O", "Potency": "inactive"}, {"smiles": "CCN(Cc1cccc(S(=O)(=O)O)c1)c1ccc(C(=C2C=CC(=[N+](CC)Cc3cccc(S(=O)(=O)O)c3)C=C2)c2ccccc2S(=O)(=O)[O-])cc1", "Potency": "12.2 µM (active)"}, {"smiles": "CCCCCCCCCCCCCCCCCC(=O)OCC(CC)CCCC", "note": "(stereo not given)", "Potency": "inactive"}, {"smiles": "Nc1nc(-c2ccc([N+](=O)[O-])cc2)cs1", "Potency": "inactive"}, {"smiles": "O=c1[nH]c2cc(C(F)(F)F)c(N3CCOCC3)cc2n(CP(=O)(O)O)c1=O", "Potency": "inactive"}, {"smiles": "C=CC(=O)O", "Potency": "inactive"}, {"smiles": "FC(F)(F)C(F)(F)C(F)(F)C(F)(F)CCI", "Potency": "inactive"}, {"smiles": "CC(C)Cc1ccc(CC(=O)O)cc1", "Potency": "inactive"}, {"smiles": "CC1=CC[C@@]23C[C@@H]1C(C)(C)[C@@H]2CC[C@H]3C", "Potency": "inactive"}, {"smiles": "CCCC(=O)OC(=O)CCC", "Potency": "inactive"}, {"smiles": "CC(C)(O)CCc1ccccc1", "Potency": "inactive"}, {"smiles": "O=C(O)/C=C/c1ccc(O)c(O)c1", "Potency": "inactive"}, {"smiles": "CCCCCCCCCCCCCCN(C)C", "activity change, negative = cytotoxicity": "3.73% [at 19 µM] (inactive)"}, {"smiles": "CN(C)CC/C=C1\\c2ccccc2Sc2ccc(Cl)cc21", "Potency": "inactive"}, {"smiles": "COc1ccc(-c2cc(C(F)F)nn2-c2ccc(S(N)(=O)=O)cc2)cc1F", "Potency": "inactive"}, {"smiles": "CCN(CC)C(=O)N1CCN(C)CC1", "Potency": "inactive"}, {"smiles": "CC1=CC[C@@H]2C[C@H]1C2(C)C", "activity change, negative = cytotoxicity": "-0.126% [at 19 µM] (inactive)"}, {"smiles": "CC(=O)OCC1=C(C(=O)O)N2C(=O)[C@@H](NC(=O)CSc3ccncc3)[C@H]2SC1", "Potency": "inactive"}, {"smiles": "CCOc1ncc(F)c(=O)[nH]1", "Potency": "inactive"}, {"smiles": "CC(C)CC(O)CC(C)C", "Potency": "inactive"}, {"smiles": "NC(=O)CCCCC(N)=O", "Potency": "inactive"}, {"smiles": "CC(C)(C)S", "Potency": "inactive"}, {"smiles": "CC(C)OC(=O)c1ccccc1C(=O)OC(C)C", "Potency": "inactive"}, {"smiles": "CC[C@H]1OC(=O)[C@H](C)[C@@H](O[C@H]2C[C@@](C)(OC)[C@@H](O)[C@H](C)O2)[C@H](C)[C@@H](O[C@@H]2O[C@H](C)C[C@H](N(C)C)[C@H]2O)[C@](C)(O)C[C@@H](C)/C(=N\\OCOCCOC)[C@H](C)[C@@H](O)[C@]1(C)O", "Potency": "inactive"}, {"smiles": "CCCCCCC(O)CCCCCCCCCCC(=O)OC", "note": "(stereo not given)", "Potency": "inactive"}, {"smiles": "CC(=O)Oc1cccc(O)c1", "Potency": "inactive"}, {"smiles": "COc1cc(NC(C)CCCN)c2ncccc2c1", "note": "(stereo not given)", "Potency": "inactive"}, {"smiles": "CCOC(=O)Oc1ccc(CCNC(=O)[C@H](CCSC)NC(C)=O)cc1OC(=O)OCC", "Potency": "inactive"}, {"smiles": "CC(CN(CCN(CC(C)OCCO)CC(C)OCCO)CC(C)OCCO)OCCO", "note": "(stereo not given)", "Potency": "inactive"}, {"smiles": "CC(=O)OC(C)C[N+](C)(C)C", "note": "(stereo not given)", "Potency": "inactive"}, {"smiles": "CCN(CC)CCOc1ccccc1C(=O)CCc1ccccc1", "Potency": "inactive"}, {"smiles": "O=C(O)c1cc(Cl)cc(Cl)c1O", "Potency": "inactive"}, {"smiles": "C=C(C)C(=O)OCCC(F)(F)C(F)(F)C(F)(F)C(F)(F)C(F)(F)C(F)(F)F", "Potency": "inactive"}, {"smiles": "COC(=O)C1=C(C)NC(C)=C(C(=O)OC(C)(C)CN(C)CCC(c2ccccc2)c2ccccc2)C1c1cccc([N+](=O)[O-])c1", "note": "(stereo not given)", "Potency": "inactive"}, {"smiles": "CC(C)c1ccc(C#N)cc1", "Potency": "inactive"}, {"smiles": "CCCCCCCCCCCSCC(=O)O", "Potency": "inactive"}, {"smiles": "CCN(CC)CCNC(=O)c1cc(Cl)c(N)cc1OC", "Potency": "inactive"}, {"smiles": "Oc1ccc2c(c1)Cc1ccccc1-2", "Potency": "inactive"}]}]}
